# Measurements published in PubChem BioAssay AID1794835 (Parasite Biology Lab, Institute for Biomedicine and …, 2023).
# Out of some 2,500 compounds screened, about 45 (2%) were called active. The sample holds actives, similar compounds and a random draw of the others, so the mix is not that of the screen. No stated cut-off is given here; in the data, active means inhibition mostly above about 45% (no sharp cut-off); inactive means mostly below about 37%.
# Experiment: anti-Giardia activity of synthetic compounds – Compounds Australia Scaffold Library subset, 24/48 h, primary screen (AID 1794835);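 on inhibition: 0% = parasite counts in DMSO vehicle wells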
# Settings: Giardia lamblia BRIS/91/HEPU/1279 trophozoite counts, imaging, at 10 µM
# [1] = measured here: growth inhibition at 24 h, stronger effect = higher value
smiles,measurement,setting,value
Cc1ccc(NC(=O)C2=NN(CC(=O)Nc3ccc4c(c3)OCCO4)C(=O)CC2)cc1,inhibition,,inactive
Cc1ccc(NC(=O)c2ccc(=O)n(CCN3CCOCC3)n2)cc1,inhibition,stronger effect = higher value,2.3% (inactive)
same,inhibition,[1],1.4%
Cc1ccc(NC(=O)c2cc3c(Cl)ccc4c3n2CCO4)cc1,inhibition,stronger effect = higher value,49.3% (active)
same,inhibition,[1],30.6%
CCOc1ccc(NC(=O)CN2C(c3ccc(C)cc3)=CC(c3ccccc3)n3nnnc32)cc1 (configuration not stated),inhibition,,inactive
CCN(CC)CCN1C(=O)C(O)=C(C(=O)c2cccs2)C1c1ccc(C)o1 (configuration not stated),inhibition,stronger effect = higher value,15% (inactive)
O=c1ccc(-c2nnco2)cn1Cc1ccc(F)c2cccnc12,inhibition,,inactive
CC1CCN(C(=O)c2oc3ccccc3c2NC(=O)c2ccc([N+](=O)[O-])o2)CC1,inhibition,stronger effect = higher value,95.2% (active)
same,inhibition,[1],87.8%
Cc1ccc(NC(=O)c2oc3ccccc3c2NC(=O)c2ccccc2)cc1,inhibition,stronger effect = higher value,1.2% (inactive)
CC1CCN(C(=O)c2n[nH]c(=O)c3ccccc23)CC1,outcome,,inactive
same,inhibition,[1],4%
Cn1cc(S(=O)(=O)N2CCN(C(=O)Cc3c[nH]c4ccccc34)CC2)cc1C(N)=O,inhibition,,inactive
Cc1cc(NCc2ccccc2CN2CCCC2)nc(-c2ccncc2)n1,inhibition,,inactive
Cc1nn(-c2ccc(F)cc2)c2sc(C(=O)N3CCCCC3C(N)=O)cc12 (configuration not stated),inhibition,,inactive
COc1ccccc1N1CCN(C(=O)c2cc(C3CC3)[nH]n2)CC1,outcome,,inactive
same,inhibition,[1],9.6%
COc1ccccc1N1CCN(C(=O)c2ccc3[nH]c(C)c(C)c3c2)CC1,inhibition,stronger effect = higher value,36.6% (inactive)
Cc1nn(-c2ccccc2)c2sc(C(=O)N3CCCCC3)cc12,inhibition,stronger effect = higher value,39.6% (active)
same,inhibition,[1],21.1%
COc1ccccc1N1CCN(C(=O)c2cc3c(C)nn(-c4ccc(C)cc4)c3s2)CC1,inhibition,stronger effect = higher value,65.7% (active)
same,inhibition,[1],48%
Cc1nn(Cc2ccccc2)c2sc(C(=O)N3CCN(C(=O)N4CCCCC4)CC3)cc12,inhibition,stronger effect = higher value,14% (inactive)
Cc1ccc(-c2ncc(C(=O)NC3CCCCCC3)c(C)n2)cc1,outcome,,inactive
same,inhibition,[1],6.7%
COc1cccc(CNC(=O)Cn2ccc3sccc3c2=O)c1,inhibition,stronger effect = higher value,6.6% (inactive)
same,inhibition,[1],0.5%
COc1cccc(N2CCN(C(=O)C3CCN(c4nc(NC(C)=O)ns4)CC3)CC2)c1,inhibition,stronger effect = higher value,16.2% (inactive)
same,inhibition,[1],7.9%
CCCc1cc(N2CCOCC2)n2nc(C)c(-c3ccccc3)c2n1,inhibition,stronger effect = higher value,20.2% (inactive)
Cc1cc(NC(=O)CN2c3ccccc3NC3=C(C(=O)CC(C)(C)C3)C2c2ccccc2)no1 (configuration not stated),inhibition,,inactive
Cn1cnc2onc(C(=O)NC3CCCCC3)c2c1=O,inhibition,,inactive
O=S(=O)(c1cccc(F)c1)N1CC(OCc2cccc(F)c2)C1,inhibition,stronger effect = higher value,10% (inactive)
same,inhibition,[1],1.5%
Nc1c(-c2nc(-c3ccccc3)cs2)c2ccccn2c1C(=O)c1ccc2c(c1)OCO2,inhibition,stronger effect = higher value,83.1% (active)
same,inhibition,[1],63.2%
COc1ccc(C(=O)c2c(N)c(-c3nc(-c4cc(OC)ccc4OC)cs3)c3ccccn23)cc1,outcome,,inactive
same,inhibition,[1],3.8%
Cc1nc2sccn2c1-c1nc(-c2ccccc2)c(C(=O)c2ccc3c(c2)NC(=O)CO3)s1,inhibition,stronger effect = higher value,7% (inactive)
same,inhibition,[1],1.6%
COc1cccc(C(=O)N2CCN(CC3CCCO3)CC2)c1 (configuration not stated),inhibition,,inactive
CCOc1ccc(NC(=O)N2Cc3cccn3-c3ccccc32)cc1,inhibition,,inactive
CN1CCCN(c2ncnc3cc(Cl)ccc23)CC1,inhibition,,inactive
N=C1C(c2nc(-c3ccc(Cl)cc3)cs2)=C(O)CN1CCc1ccccc1,inhibition,,inactive
COc1ccc(-c2csc(-n3nccc3C(F)(F)F)n2)cc1OC,inhibition,stronger effect = higher value,27.9% (inactive)
same,inhibition,[1],8%
COc1ccc(-c2csc(C3=C(O)CN(CC(C)(C)CN(C)C)C3=N)n2)cc1OC,inhibition,stronger effect = higher value,76.8% (active)
same,inhibition,[1],23.9%
Cc1ccc(COCc2nn(C)c3c2CN(C(=O)Nc2ccccc2)CC3)cc1,outcome,,inactive
same,inhibition,[1],4.7%
CCn1cc(C(=O)NCc2ccccc2)c(=O)c2ccc(C)nc21,inhibition,stronger effect = higher value,6.1% (inactive)
same,inhibition,[1],8.9%
Cc1ncncc1C(=O)N1CCN(CC(O)C(C)(C)C)CC1 (configuration not stated),inhibition,,inactive
COc1ccc(Nc2cc(C)nc(N3CCN(C(=O)Nc4cccc(OC)c4)CC3)n2)cc1,inhibition,stronger effect = higher value,86.6% (active)
same,inhibition,[1],49.4%
COc1ccc(Nc2cc(C)nc(N3CCN(C(=O)c4ccccc4)CC3)n2)cc1,inhibition,stronger effect = higher value,29.3% (inactive)
same,inhibition,[1],5.55%
COc1ccc(NC(=O)N2CCN(c3cc(C)nc(N4CCOCC4)n3)CC2)cc1,inhibition,stronger effect = higher value,44.4% (inactive)
same,inhibition,[1],12.7%
CN(C)C(=O)CN1CCCN(Cc2ncc(C(C)(C)C)o2)CC1,inhibition,stronger effect = higher value,1.9% (inactive)
same,inhibition,[1],6.5%
CCN(Cc1ccccc1)C(=O)c1cc(-c2ccccc2)n[nH]1,inhibition,stronger effect = higher value,36.1% (inactive)
same,inhibition,[1],19.1%
Cc1noc(C)c1S(=O)(=O)N1CCC(C(=O)NCC(c2ccccc2)N(C)C)CC1 (configuration not stated),outcome,,inactive
same,inhibition,[1],10.5%
Cc1nn(C)c2sc(C(=O)N3CCN(S(=O)(=O)c4ccc(Br)cc4)CC3)cc12,inhibition,stronger effect = higher value,10.6% (inactive)
COc1ccc2c(c1)CCc1c-2noc1-c1ccc(NC(=O)c2cc(C)nn2C)cc1,inhibition,,inactive
CCOc1ccc(C(=O)Nc2ccc(-c3nnc4n3CCCCCC4)cc2)cc1,inhibition,,inactive
COc1ccc(NC(=O)c2ccc(-c3cc(NC4CCCCC4)ncn3)cc2)cc1,inhibition,stronger effect = higher value,51% (active)
same,inhibition,[1],17.1%
Cc1ccc(CNC(=O)N2CCN(C3=CC4=NCC(C)N4C=N3)CC2)cc1 (configuration not stated),inhibition,stronger effect = higher value,11.9% (inactive)
same,inhibition,[1],18.7%
Fc1ccc(C2=Nc3ccc(Cl)cc3NC(c3cccs3)=N2)cc1,outcome,,inactive
same,inhibition,[1],23%
Cc1ccc2c(c1)NC(c1ccc(C)o1)=NC(c1cccs1)=N2,inhibition,stronger effect = higher value,54.6% (active)
same,inhibition,[1],15.2%
CCn1c(C2CCN(C(=O)c3ccc(Br)cc3)C2)nc2cccnc21 (configuration not stated),inhibition,,inactive
CCCn1c(=O)c(C)nc2cc(-c3noc(-c4cccc(NC(=O)c5ccco5)c4)n3)ccc21,inhibition,,inactive
COc1cc(OC)c(N2CC(C(=O)N3CCc4sccc4C3)CC2=O)cc1Cl (configuration not stated),inhibition,,inactive
O=[N+]([O-])c1cc(F)ccc1Sc1nnc(N2CCOCC2)s1,inhibition,stronger effect = higher value,60.8% (active)
same,inhibition,[1],30.9%
C1CCC(Sc2nnc(N3CCOCC3)s2)C1,inhibition,,inactive
O=[N+]([O-])c1ccccc1Sc1nnnn1C1CCOCC1,inhibition,stronger effect = higher value,8.6% (inactive)
same,inhibition,[1],6.15%
CCCC(=O)Nc1ccc2nc(N3CCCC3)cc(C(=O)O)c2c1,inhibition,,inactive
COc1ccc(CN2CCN(C(=O)c3c(C)oc4c3C3=NCCN3C=N4)CC2)c(OC)c1OC,inhibition,stronger effect = higher value,7.4% (inactive)
same,inhibition,[1],3%
Cc1ccccc1C(=O)Nc1cnc(N2CCNCC2)c(C(=O)N(C)Cc2ccccc2)c1,inhibition,stronger effect = higher value,15.2% (inactive)
same,inhibition,[1],10.2%
CCC(=O)N1CCC(Oc2ccc(C(=O)N3CCOCC3)cn2)CC1,inhibition,,inactive
Cc1nnc2n1CCN(C(=O)c1cc(Br)c[nH]1)C2,inhibition,,inactive
COc1cc(N2CCn3c(nc4cc(Cl)ccc43)C2)ccc1NC(=O)COc1ccccc1,inhibition,,inactive
COc1c(C)cnc(Cn2cnc([N+](=O)[O-])c2)c1C,inhibition,stronger effect = higher value,83% (active)
same,inhibition,[1],25.8%
Cc1noc(-c2c(C)sc(C)c2S(=O)(=O)NCc2ccccc2)c1C,inhibition,stronger effect = higher value,30.5% (inactive)
Cc1ccc(C(=O)N2CCC(Oc3ncccc3C(=O)N3CCCCC3)C2)c(C)c1 (configuration not stated),outcome,,inactive
same,inhibition,[1],0.6%
COc1ccc2oc(-c3noc(C(=O)NCCN4CCCCCC4)n3)c(C)c2c1,inhibition,stronger effect = higher value,56.6% (active)
same,inhibition,[1],11.6%
COc1ccc2oc(-c3noc(C(NC(=O)c4ccco4)C(C)C)n3)c(C)c2c1 (configuration not stated),inhibition,stronger effect = higher value,9.9% (inactive)
same,inhibition,[1],18.3%
Cc1ccc2oc(-c3noc(C(=O)NCC4CCCO4)n3)c(C)c2c1 (configuration not stated),outcome,,inactive
same,inhibition,[1],2%
Cc1cccc(-c2nc(Cn3nnc(C(=O)Nc4ccc5c(c4)OCCO5)c3N)c(C)o2)c1,inhibition,,inactive
CCOc1ccc(CCNC(=O)c2ccc3c(c2)nc2n3CCOC2)cc1OCC,inhibition,stronger effect = higher value,79.8% (active)
same,inhibition,[1],27.2%
CCOc1ccc(CCNC(=O)c2c(C)oc3c2C2=NCCN2C=N3)cc1OCC,inhibition,stronger effect = higher value,17.8% (inactive)
CSc1ccc(CCNC(=O)c2ccc3c(c2)nc2n3CCOC2)cc1,inhibition,stronger effect = higher value,12.8% (inactive)
Cc1ccc(-c2nc3ccccc3n2Cc2cccc(F)c2)o1,inhibition,stronger effect = higher value,16.3% (inactive)
same,inhibition,[1],22.1%
COc1ccc(C2(C(=O)N3CCC(Cc4nc(-c5ccc(F)cc5)no4)CC3)CC2)cc1,outcome,,inactive
same,inhibition,[1],11.4%
C=CCn1c(SCC(=O)N2CCCCC2)nc2scc(-c3ccco3)c2c1=O,inhibition,stronger effect = higher value,5.6% (inactive)
same,inhibition,[1],6.8%
CCCCn1nnnc1CN1CCCC1Cn1cncn1 (configuration not stated),outcome,,inactive
same,inhibition,[1],2%
O=C(Nc1ccn(Cc2cccnc2)n1)c1ccc2n[nH]nc2c1,inhibition,,inactive
O=C(Cc1csc2nc(-c3ccccc3)cn12)NCCc1cccs1,outcome,,inactive
same,inhibition,[1],0.1%
O=C(Cn1nccc1-c1ccncc1)Nc1ccc(Cl)cc1,inhibition,,inactive
O=C(Cc1csc2nc(-c3ccccc3)cn12)Nc1ccc(Cl)cc1,inhibition,stronger effect = higher value,67.7% (active)
same,inhibition,[1],47.6%
Cc1oc(-c2cccs2)nc1Cn1cccn1,inhibition,,inactive
O=C(Cc1noc(-c2ccoc2)n1)NC1CCCCC1,inhibition,stronger effect = higher value,3.1% (inactive)
same,inhibition,[1],4.9%
O=C(Cn1nc2c3cc(-c4ccccc4)nn3ccn2c1=O)N1CCCc2ccccc21,inhibition,,inactive
Cc1ccc(CNC(=O)c2ccc3nn(CC(=O)N(C)c4ccccc4)c(=O)n3c2)cc1,inhibition,,inactive
Cc1ccc(C)c(-c2cc3c4nn(CC(=O)N(C)c5ccc(F)cc5)c(=O)n4ccn3n2)c1,inhibition,stronger effect = higher value,96.3% (active)
same,inhibition,[1],79.6%
O=S(=O)(Cc1ccc(C(F)(F)F)cc1)Cc1noc(C2CC2)n1,outcome,,inactive
same,inhibition,[1],12.6%
CCc1nccn1CC1CCCN1 (configuration not stated),outcome,,inactive
same,inhibition,[1],0.2%
Cc1ccc(N2C(=O)N[C@@H]3C[C@]2(C)Oc2c(O)cc(C(C)(C)C)cc23)cc1C,inhibition,,inactive
Cc1c(-c2nc(-c3ccccc3)no2)nnn1-c1cccc(Cl)c1,inhibition,,inactive
CN(C)C(=O)Cc1nc(CN2CCc3c(ncn3C)C2)cs1,outcome,,inactive
same,inhibition,[1],1.4%
Cc1ccc(NC(=O)Cc2nc(-c3ccc4c(c3)CC(=O)N4C)cs2)cc1,inhibition,stronger effect = higher value,10% (inactive)
same,inhibition,[1],9.8%
Cc1ccc(C)c(NC(=O)Cc2nc(Cn3cnc([N+](=O)[O-])c3)cs2)c1,inhibition,stronger effect = higher value,59.9% (active)
same,inhibition,[1],8.45%
